ERa coact pot = ER-alpha (human) coactivator binding potentiation; 86,000 tested, 1.3% active; coactivator binding (% of control), % at 25.6 µM; AID 639; P03372; TR-FRET ERalpha-LBD/SRC-Cy5 coactivator binding, 2 h; 100 = basal binding, no effect; in the data active means activity above about 200%;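 further: binding measured in presence of low estradiol as agonist stimulus; 0% = peptide alone without receptor and 100% = receptor with peptide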
Target sequence (P03372 whole entry, looked up, the tested form may be a part): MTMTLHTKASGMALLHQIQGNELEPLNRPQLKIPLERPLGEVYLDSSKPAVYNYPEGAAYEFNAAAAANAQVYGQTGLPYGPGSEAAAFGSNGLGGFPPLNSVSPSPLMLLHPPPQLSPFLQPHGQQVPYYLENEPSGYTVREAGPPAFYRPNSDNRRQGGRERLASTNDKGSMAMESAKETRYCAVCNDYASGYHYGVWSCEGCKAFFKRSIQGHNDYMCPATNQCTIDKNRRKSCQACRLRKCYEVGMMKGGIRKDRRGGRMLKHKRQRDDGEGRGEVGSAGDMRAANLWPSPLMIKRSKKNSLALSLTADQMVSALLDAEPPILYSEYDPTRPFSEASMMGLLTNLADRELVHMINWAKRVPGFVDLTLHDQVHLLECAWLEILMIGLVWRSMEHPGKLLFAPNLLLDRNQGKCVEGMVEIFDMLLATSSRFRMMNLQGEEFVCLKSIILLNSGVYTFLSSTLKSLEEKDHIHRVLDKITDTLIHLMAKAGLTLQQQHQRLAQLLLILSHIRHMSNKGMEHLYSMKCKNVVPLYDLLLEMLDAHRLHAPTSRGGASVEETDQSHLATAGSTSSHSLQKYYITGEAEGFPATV
ERb coact inh = blocks coactivator binding to human estrogen receptor beta; inhibition, % at 25.6 µM; TR-FRET ER-beta LBD / SRC1-Cy5 peptide binding; receptor agonist-loaded with 1 µM estradiol; 86,000 tested, 1.3% active;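 active means compounds whose percent inhibition of the receptor-coactivator binding signal exceeds about 50% in the single-dose screen, limit read from the data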;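 further: 0% = receptor plus peptide wells without compound and 100% = peptide-only wells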
IL1B NFkB pot = enhances IL-1B driven NFkB nuclear translocation; HUVEC IL-1B NFkB p65 nuclear translocation imaging; activation, % at 2 µM; 94,000 tested, 0.3% active;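 active means activation above 40%, about the mean plus 3 SD, also judged a hit on visual image review; inconclusive means activation above 40% but not a hit on visual review; inactive means activation not above 40% and no visual hit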;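 further: percent activation is computed from the nuclear over cytoplasmic p65 intensity ratio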
NFkB transloc inh = blocks IL-1B driven NFkB nuclear translocation in HUVEC cells. HUVEC IL-1B NFkB p65 nuclear translocation imaging. AID 796. inhibition, % at 2 µM. 94,000 tested, 0.43% active;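 active means inhibition above about 30% together with a positive call from visual inspection of the well image, limit read from the data; inconclusive means inhibition above a set limit but visual check negative; inactive means inhibition not above a set limit, visual check negative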;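 further: nuclear over cytoplasmic p65 intensity ratio measured by imaging; 0% = IL-1B stimulated DMSO wells and 100% = unstimulated DMSO wells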
ERa SRC1 inh = ER-alpha (human) coactivator binding inhibition; TR-FRET ER-alpha LBD / SRC-1 peptide, estradiol-bound; P03372; AID 629; inhibition, % at 25.6 µM; 86,000 tested, 1.7% active; in the data active means inhibition above about 50%;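 further: 0% = receptor plus peptide control and 100% = peptide only without receptor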
IL1B cytotox = HUVEC cytotoxicity counter-screen, IL-1B stimulated; HUVEC cell count loss, Hoechst imaging; cell count reduction, % at 2 µM; 94,000 tested, 0.41% active;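 active means cell count reduction more than 3 SD above the screen-wide mean, cut at about 70% in these data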;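 further: normalized per plate to untreated control cells as the no-loss baseline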
Active calls of the source: *; ? = inconclusive; / = not tested or not shown; [ ] = remark or other dose. This is a sample that favours compounds with a hit; in the whole collection about 3.6% have one here.

SMILES	ERa coact pot	ERb coact inh	IL1B NFkB pot	NFkB transloc inh	ERa SRC1 inh	IL1B cytotox
CCOC(=O)N1CCN(C(=O)CN(C2CCCCC2)S(=O)(=O)c2c(C)cc(C)cc2C)CC1	107.7	16.6	6.2	-6.2	4.0	9.2
Cc1ccccc1OC(=O)C1C(c2ccccc2)C(C(=O)O)C1c1ccccc1 (stereo unspecified)	108.2	-5.2	-14.9	14.9	-6.6	5.7
CSc1ccc(C2C(C#N)=C(N)Oc3c2ccc(=O)c2c(C)oc(C)c32)cc1 (stereo unspecified)	64.1	58.0*	23.1	-20.6	78.2*	-17.0
CCOC(=O)CN1C(=O)CSc2ccccc21	/	/	5.0	-5.0	/	-14.2
CC(=O)c1c(C)[nH]c(C(=O)OCC(=O)N2CCc3ccccc32)c1C	229.0*	16.2	5.8	-5.8	12.3	-21.1
COc1ccc(CCNC(=O)COC(=O)c2ccco2)cc1OC	112.8	78.5*[fluorescence artefact?]	14.0	-14.0	-6.9	-26.0
Cc1ccc(-c2cc3c(nn2)-c2ccccc2C3=O)cc1	60.5	37.0	/	/	63.2*[fluorescence artefact?]	/
COc1ccc2cc3cc(C(=O)NCCN4CCN(c5ccccc5F)CC4)oc3nc2c1	109.1	-6.6	44.9*	-44.9	0.4	-11.4
CN(Cc1ccccc1)S(=O)(=O)c1ccc2[nH]cc(C(=O)NCC3CCCO3)c(=O)c2c1 (stereo unspecified)	101.9	1.8	-10.6	10.6	-1.0	-32.3
CCn1c(=N)c(C(=O)NC)cc2c(=O)n3cccc(C)c3nc21	100.7	-4.0	/	/	-7.2	/
CCOC(=O)Cn1nnnc1C(CC)N(Cc1cccs1)Cc1cc2ccc(OC)cc2[nH]c1=O (stereo unspecified)	110.0	4.1	-5.4	5.4	-0.2	21.2
O=C(Cn1nnc(-c2ccccc2NC(=O)c2ccco2)n1)NC1CCCCC1	288.1*[fluorescence artefact?]	21.1	13.7	-13.7	47.0	-13.3
O=C(COC(=O)CCNS(=O)(=O)c1ccc(Cl)cc1)NCc1ccco1	102.3	-23.4	3.6	-3.6	-18.5	-17.4
Cc1cc(NC(=O)CSc2nc3sc4c(c3c(=O)n2C)CCCC4)no1	81.6	48.0	1.1	-1.1	65.2*[fluorescence artefact?]	9.4
O=C(Nn1c(O)c(C=C2N=c3ccccc3=N2)sc1=S)c1ccccc1	90.7	-9.8	16.6	-16.6	-15.3	87.6*
CCc1ccccc1NC(=O)CSc1nnc(-c2ccco2)n1N	119.8	-1.4	20.7	-20.7	3.9	-8.0
O=C(O)c1cccc2c1C(=O)N(Cc1ccncc1)C2	110.3	-16.3	-6.2	6.2	-12.0	-11.9
COc1ccc(CCN2C(=S)NC3CC2(C)Oc2ccc([N+](=O)[O-])cc23)cc1OC (stereo unspecified)	99.7	-8.6	-1.7	1.7	-3.9	1.5
Cc1ccc(S(=O)(=O)c2nc(-c3ccccc3)oc2NCc2cccnc2)cc1	100.5	-0.1	-32.1	32.1*	7.7	16.3
Cc1c(NC(=O)COC(=O)C(c2ccc(Cl)cc2)C(C)C)c(=O)n(-c2ccccc2)n1C (stereo unspecified)	/	/	5.4	-5.4	/	3.4
COc1cc(-c2c(C#N)c(N)nc3c2c(C)nn3-c2ccc(C)c(C)c2)cc(OC)c1OC	458.8*[fluorescence artefact?]	53.7*[fluorescence artefact?]	/	/	32.6	/
CCC(CC)C(=O)NCCc1ccc(OC)c(OC)c1	81.3	7.9	-24.2	24.2	0.6	-29.8
COCc1cc(C)n(CC(=O)Nc2ccc(Cl)cc2Cl)c(=O)c1C#N	/	/	40.7*	-40.7	/	-1.7
CC1(C)Cc2ccccc2-c2nnnn21	101.1	96.5*[fluorescence artefact?]	25.1	-22.5	5.8	-37.7
Cc1ccccc1-c1ccc(=O)n(CC(=O)Nc2ccc(N3CCOCC3)cc2)n1	74.5	16.5	/	/	6.6	/
SMILES	ERa coact pot	ERb coact inh	IL1B NFkB pot	NFkB transloc inh	ERa SRC1 inh	IL1B cytotox
CC1(C)CC(=O)C=C(NC2CCCCCCC2)C1	109.3	1.7	5.0	-5.0	95.3*[fluorescence artefact?]	-2.2
Cc1c(C)c2ccc(Oc3ccc([N+](=O)[O-])cc3C(F)(F)F)c(C)c2oc1=O	/	/	67.3*	-67.3	/	-18.0
COc1cccc(N2CCN(C3CC(=O)N(c4ccc(C)c(Cl)c4)C3=O)CC2)c1 (stereo unspecified)	114.8	-18.6	/	/	-15.6	/
C=CCNC(=O)C1CC(=O)N(c2ccc(Br)cc2)C1 (stereo unspecified)	100.4	95.2*[fluorescence artefact?]	18.1	-18.1	-3.6	15.1
Cc1cnc(C)c(N2CCC(C(=O)NC(C)c3cccs3)CC2)n1 (stereo unspecified)	127.7	-13.7	-2.4	2.4	-6.7	-26.4
O=C(Cn1cc(C(=O)c2ccco2)c2ccccc21)NC1CCCC1	554.2*[fluorescence artefact?]	-1.0	-7.2	7.2	2.4	-0.5
N#Cc1cc2c(nc1SCc1ccccc1)CCC2	283.4*[fluorescence artefact?]	59.4*[fluorescence artefact?]	8.8	-8.8	55.3*[fluorescence artefact?]	-59.3
CCOC(=O)c1cc(CC)sc1NC(=O)c1cc(OCC)c(OCC)c(OCC)c1	97.3	-3.6	8.8	-8.8	-2.7	-13.4
CC(=O)NC(Cc1ccccc1)C(=O)N1CCN(C(=O)c2cccs2)CC1 (stereo unspecified)	114.0	-7.5	2.7	-2.7	-2.7	-13.3
Clc1ccc(OCCCNCc2ccccc2)c(Br)c1	/	/	-40.0	40.0*	/	-16.4
c1ccc(-n2nnnc2-n2cnc3ccccc32)cc1	113.3	-4.1	4.0	-4.0	-9.0	-23.6
Clc1ccccc1N1CCN(c2ncnc3nc[nH]c23)CC1	98.7	0.2	/	/	6.3	/
Cc1cc(Cl)c(S(=O)(=O)N2CCSCC2)cc1OCC(N)=O	102.8	4.6	0.6	-0.6	6.5	74.9*
O=C(CCC(=O)c1cccs1)Nc1nnc(C2CC2)s1	64.5	41.6	3.2	-3.2	52.4*	-25.8
CCCCCCC(=O)N(O)C1CC(=O)N(c2ccc(Br)cc2)C1=O (stereo unspecified)	86.3	0.7	47.8*	-47.8	3.6	12.3
CC(C)n1c(=S)[nH]c2ccccc2c1=O	91.1	-20.1	-36.5	36.5*	-8.0	-3.0
CCC(C)n1c(=O)c(C(=O)Nc2ccccc2S(N)(=O)=O)c(O)c2ccccc21 (stereo unspecified)	207.8*	29.2	/	/	34.5	/
CCN(CC)c1cccc(OC2=NS(=O)(=O)c3ccccc32)c1	18.3	24.6	11.1	-11.1	82.9*[fluorescence artefact?]	43.5
O=C(CSc1oc(-c2ccco2)nc1S(=O)(=O)c1ccc(Cl)cc1)NCC1CCCO1 (stereo unspecified)	43.8	43.1	-19.2	19.2	53.9*[fluorescence artefact?]	-57.7
CCCCCOc1ccc(Br)cc1/C(C)=N/NC1=NCCN1	21.0	18.0	-18.9	18.9	65.9*[fluorescence artefact?]	14.3
COC(=O)c1cc(=O)nc2sccn12	93.2	-6.3	42.3*	-42.3	-1.2	-33.3
Cc1occc1C(=O)N/N=C/c1cnn(C)c1C	106.5	-2.6	5.3	-5.3	0.7	-17.7
CCC(=O)N(Cc1cc2cc(OC)ccc2[nH]c1=O)c1cccc(C)c1	142.8	2.3	0.4	-0.4	6.8	-71.2
O=C(c1cccs1)N1CCN(c2ncccn2)CC1	111.3	-5.5	-1.0	0.6	0.4	-0.8
COc1ccc(S(=O)(=O)N2c3cc(Cl)ccc3Oc3nc4ccccc4nc32)cc1	99.8	26.1	-22.3	22.3	11.2	32.3
COc1ccc(OCCC(=O)OCC(=O)NCc2ccco2)cc1	232.6*[fluorescence artefact?]	49.6	/	/	81.2*	/
CCOC(=O)c1cc(C(O)(C(F)(F)F)C(F)(F)F)c(/N=C/N(C)C)o1	81.3	-14.6	3.1	-3.1	-20.2	-13.6

Bioassay records as filed in PubChem.
